# Experimental data published in publication PMC5540273 (PLoS ONE, 2017).
# Read-outs that look alike come from different tables or passages of the source.
# How the values were obtained:
# GRK7 = settings: concentration: 1 μM, replicates: in singlicate; n = 1
# GSK3A = settings: concentration: 1 μM, replicates: in singlicate; n = 1
# GSK3B = settings: n = 1
# HASPIN = system: T1, HASPIN; settings: concentration: 1 μM, replicates: in singlicate; n = 1
# T1 construct: gene GSG2
# HCK = settings: concentration: 1 μM, replicates: in singlicate; n = 1
# HIPK1 = settings: concentration: 1 μM, replicates: in singlicate; n = 1
# HIPK2 = settings: concentration: 1 μM, replicates: in singlicate; n = 1
# HIPK3 = settings: concentration: 1 μM, replicates: in singlicate; n = 1
# HIPK4 = settings: concentration: 1 μM, replicates: in singlicate; n = 1
# HPK1 = settings: concentration: 1 μM, replicates: in singlicate; n = 1
# HUNK = settings: concentration: 1 μM, replicates: in singlicate; n = 1
# ICK = settings: concentration: 1 μM, replicates: in singlicate; n = 1
# IGF1R = settings: concentration: 1 μM, replicates: in singlicate; n = 1
# IKK-alpha = system: T2, IKK-alpha; settings: concentration: 1 μM, replicates: in singlicate; n = 1
# T2 construct: gene CHUK
# IKK-beta = system: T3, IKK-beta; settings: concentration: 1 μM, replicates: in singlicate; n = 1
# T3 construct: gene IKBKB
# IKK-epsilon = system: T4, IKK-epsilon; settings: concentration: 1 μM, replicates: in singlicate; n = 1
# T4 construct: gene IKBKE
# INSRR = settings: concentration: 1 μM, replicates: in singlicate; n = 1
# INSR = settings: concentration: 1 μM, replicates: in singlicate; n = 1
# IRAK1 = settings: concentration: 1 μM, replicates: in singlicate; n = 1
# IRAK3 = settings: concentration: 1 μM, replicates: in singlicate; n = 1
# [1] = concentration: 1 μM, replicates: in singlicate
# 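Also: KINOMEscan kinase panel screen.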
structure (smiles),measurement,setting,value
Cc1cccc(-c2nc(Nc3cccc(C(N)=O)c3)c3ccccc3n2)n1 [GW876019],%Inh,GRK7,9%
same,%Inh,GSK3A,16%
same,%Inh,GSK3B; [1],12%
same,%Inh,HASPIN,14%
same,%Inh,HCK,24%
same,%Inh,HIPK1,44%
same,%Inh,HIPK2,43%
same,%Inh,HIPK3,2%
same,%Inh,HIPK4,0%
same,%Inh,HPK1,36%
same,%Inh,HUNK,44%
same,%Inh,ICK,0%
same,%Inh,IGF1R,4%
same,%Inh,IKK-alpha,0%
same,%Inh,IKK-beta,0%
same,%Inh,IKK-epsilon,0%
same,%Inh,INSRR,0%
same,%Inh,INSR,0%
same,%Inh,IRAK1,14%
same,%Inh,IRAK3,10%
CC(C)(C)c1ccc(C(=O)Nc2cn3cc(Cl)ccc3n2)cc1,%Inh,GRK7,0%
same,%Inh,GSK3A,3%
same,%Inh,GSK3B; [1],0%
same,%Inh,HASPIN,0%
same,%Inh,HCK,1%
same,%Inh,HIPK1,0%
same,%Inh,HIPK2,0%
same,%Inh,HIPK3,0%
same,%Inh,HIPK4,0%
same,%Inh,HPK1,4%
same,%Inh,HUNK,43%
same,%Inh,ICK,0%
same,%Inh,IGF1R,0%
same,%Inh,IKK-alpha,0%
same,%Inh,IKK-beta,100%
same,%Inh,IKK-epsilon,0%
same,%Inh,INSRR,0%
same,%Inh,INSR,0%
same,%Inh,IRAK1,0%
same,%Inh,IRAK3,23%
CN1C(=O)C(Nc2ccc(Cl)c(C(=O)O)c2)=C(c2ccc(Cl)cc2)C1=O [SB-404290],%Inh,GRK7,0%
same,%Inh,GSK3A,6%
same,%Inh,GSK3B; [1],33%
same,%Inh,HASPIN,21%
same,%Inh,HCK,17%
same,%Inh,HIPK1,19%
same,%Inh,HIPK2,8%
same,%Inh,HIPK3,34%
same,%Inh,HIPK4,11%
same,%Inh,HPK1,0%
same,%Inh,HUNK,32%
same,%Inh,ICK,20%
same,%Inh,IGF1R,0%
same,%Inh,IKK-alpha,0%
same,%Inh,IKK-beta,17%
same,%Inh,IKK-epsilon,0%
same,%Inh,INSRR,14%
same,%Inh,INSR,0%
same,%Inh,IRAK1,0%
same,%Inh,IRAK3,0%
Cc1cc(N2Cc3ccccc3C2)nc(Nc2ccc(S(=O)(=O)N3CCOCC3)cc2)n1.Cl [GSK1669917],%Inh,GRK7,0%
same,%Inh,GSK3A,0%
same,%Inh,GSK3B; [1],0%
same,%Inh,HASPIN,0%
same,%Inh,HCK,0%
same,%Inh,HIPK1,0%
same,%Inh,HIPK2,0%
same,%Inh,HIPK3,0%
same,%Inh,HIPK4,0%
same,%Inh,HPK1,34%
same,%Inh,HUNK,0%
same,%Inh,ICK,99.9%
same,%Inh,IGF1R,2%
same,%Inh,IKK-alpha,0%
same,%Inh,IKK-beta,0%
same,%Inh,IKK-epsilon,29%
same,%Inh,INSRR,0%
same,%Inh,INSR,100%
same,%Inh,IRAK1,0%
same,%Inh,IRAK3,0%
O=C(Nc1n[nH]c2cc(-c3cccc(F)c3F)ccc12)C1CC1 [SB-733894],%Inh,GRK7,55%
same,%Inh,GSK3A,0%
same,%Inh,GSK3B; [1],25%
same,%Inh,HASPIN,9%
same,%Inh,HCK,0%
same,%Inh,HIPK1,29%
same,%Inh,HIPK2,15%
same,%Inh,HIPK3,19%
same,%Inh,HIPK4,3%
same,%Inh,HPK1,0%
same,%Inh,HUNK,0%
same,%Inh,ICK,22%
same,%Inh,IGF1R,0%
same,%Inh,IKK-alpha,0%
same,%Inh,IKK-beta,5%
same,%Inh,IKK-epsilon,11%
same,%Inh,INSRR,0%
same,%Inh,INSR,41%
same,%Inh,IRAK1,0%
same,%Inh,IRAK3,10%
O=C(Nc1n[nH]c2nc(-c3nccs3)c(Br)cc12)C1CCCC1 [SB-742609],%Inh,GRK7,0%
same,%Inh,GSK3A,96.8%
same,%Inh,GSK3B; 1 µM,59%
same,%Inh,HASPIN,0%
same,%Inh,HCK,0%
same,%Inh,HIPK1,0%
same,%Inh,HIPK2,0%
same,%Inh,HIPK3,20%
same,%Inh,HIPK4,8%
same,%Inh,HPK1,33%
same,%Inh,HUNK,0%
same,%Inh,ICK,85%
same,%Inh,IGF1R,21%
same,%Inh,IKK-alpha,28%
same,%Inh,IKK-beta,27%
same,%Inh,IKK-epsilon,0%
same,%Inh,INSRR,32%
same,%Inh,INSR,9%
same,%Inh,IRAK1,38%
same,%Inh,IRAK3,0%
Cl.NC(=O)c1cccc(Nc2nccc(Nc3ccc(Oc4cccc(Cl)c4)c(Cl)c3)n2)c1 [GW659008],%Inh,GRK7,0%
same,%Inh,GSK3A,0%
same,%Inh,GSK3B; [1],0%
same,%Inh,HASPIN,0%
same,%Inh,HCK,72%
same,%Inh,HIPK1,0%
same,%Inh,HIPK2,0%
same,%Inh,HIPK3,0%
same,%Inh,HIPK4,0%
same,%Inh,HPK1,37%
same,%Inh,HUNK,0%
same,%Inh,ICK,85%
same,%Inh,IGF1R,14%
same,%Inh,IKK-alpha,3%
same,%Inh,IKK-beta,5%
same,%Inh,IKK-epsilon,0%
same,%Inh,INSRR,12%
same,%Inh,INSR,6%
same,%Inh,IRAK1,0%
same,%Inh,IRAK3,50%
CCn1c(-c2ccccn2)nc2cnccc21 [SB-736398],%Inh,GRK7,0%
same,%Inh,GSK3A,22%
same,%Inh,GSK3B; [1],0%
same,%Inh,HASPIN,47%
same,%Inh,HCK,0%
same,%Inh,HIPK1,0%
same,%Inh,HIPK2,13%
same,%Inh,HIPK3,0%
same,%Inh,HIPK4,0%
same,%Inh,HPK1,38%
same,%Inh,HUNK,7%
same,%Inh,ICK,9%
same,%Inh,IGF1R,19%
same,%Inh,IKK-alpha,37%
same,%Inh,IKK-beta,17%
same,%Inh,IKK-epsilon,0%
same,%Inh,INSRR,0%
same,%Inh,INSR,0%
same,%Inh,IRAK1,45%
same,%Inh,IRAK3,100%
Cc1ccc(NC(=O)Nc2cc(C(C)(C)C)nn2-c2ccccc2)cc1 [GSK1014915],%Inh,GRK7,0%
same,%Inh,GSK3A,0%
same,%Inh,GSK3B; [1],13%
same,%Inh,HASPIN,0%
same,%Inh,HCK,0%
same,%Inh,HIPK1,0%
same,%Inh,HIPK2,0%
same,%Inh,HIPK3,13%
same,%Inh,HIPK4,0%
same,%Inh,HPK1,25%
same,%Inh,HUNK,0%
same,%Inh,ICK,23%
same,%Inh,IGF1R,8%
same,%Inh,IKK-alpha,22%
same,%Inh,IKK-beta,20%
same,%Inh,IKK-epsilon,1%
same,%Inh,INSRR,0%
same,%Inh,INSR,13%
same,%Inh,IRAK1,23%
same,%Inh,IRAK3,100%
Cc1cc(NCC(c2ccccc2)c2ccccc2)nc(NCc2ccc(C(F)(F)F)cc2)n1 [GW497681],%Inh,GRK7,0%
same,%Inh,GSK3A,4%
same,%Inh,GSK3B; [1],0%
same,%Inh,HASPIN,0%
same,%Inh,HCK,0%
same,%Inh,HIPK1,0%
same,%Inh,HIPK2,0%
same,%Inh,HIPK3,0%
same,%Inh,HIPK4,0%
same,%Inh,HPK1,23%
same,%Inh,HUNK,13%
same,%Inh,ICK,0%
same,%Inh,IGF1R,27%
same,%Inh,IKK-alpha,0%
same,%Inh,IKK-beta,0%
same,%Inh,IKK-epsilon,26%
same,%Inh,INSRR,0%
same,%Inh,INSR,0%
same,%Inh,IRAK1,23%
same,%Inh,IRAK3,0%
